Source: PubChem BioAssay (Tox21)
Inconclusive results are not listed. Entries that show only a call come without a potency. Values without a mark were called inactive. Calls of active or inactive are those of the source. The call rests on the fitted dose curve.

Target: 5-hydroxytryptamine receptor 2A (Homo sapiens) (UniProt P28223)
Experiment: 5-hydroxytryptamine receptor 2A (HTR2A) small molecule antagonists, cell-based qHTS assay (AID 1963586); further: nearly all actives have a fitted effect of over 45% in size
Outline: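 CHO cells stably expressing human HTR2A were plated for 18 h at 37 C, then loaded with calcium dye for 1 h. Compounds were preincubated 5 min at room temperature before DOI (4 nM solution) was added. Kinetic fluorescence was read for 3 min.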
Potency means the concentration at half of the fitted maximal effect.

Sequence of 5-hydroxytryptamine receptor 2A (Homo sapiens) (P28223 whole entry, looked up): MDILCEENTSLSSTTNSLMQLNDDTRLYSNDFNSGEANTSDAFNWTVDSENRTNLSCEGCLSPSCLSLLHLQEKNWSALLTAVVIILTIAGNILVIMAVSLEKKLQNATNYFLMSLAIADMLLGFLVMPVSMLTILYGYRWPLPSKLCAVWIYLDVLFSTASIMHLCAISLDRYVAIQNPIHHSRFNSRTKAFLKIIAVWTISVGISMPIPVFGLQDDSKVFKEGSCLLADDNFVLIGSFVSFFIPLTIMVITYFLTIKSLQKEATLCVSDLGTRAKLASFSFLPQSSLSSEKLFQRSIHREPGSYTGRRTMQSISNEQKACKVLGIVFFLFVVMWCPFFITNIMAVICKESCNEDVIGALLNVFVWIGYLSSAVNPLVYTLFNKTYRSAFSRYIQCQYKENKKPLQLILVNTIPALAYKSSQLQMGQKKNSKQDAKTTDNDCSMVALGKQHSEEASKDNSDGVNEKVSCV

Row | Compound | Potency | activity, negative = inhibition
1 | CC(C)(C)NCCNC(C)(C)C | inactive | –
2 | ONc1ccccc1 | inactive | –
3 | CC(C)c1ccc(C#N)cc1 | inactive | –
4 | CCCCCc1ccc(N)cc1 | inactive | –
5 | C[C@@H]1CN(CCCn2c3ccccc3c3ccccc32)C[C@H](C)N1 | inactive | –
6 | c1ccc(CC2=NCCN2)cc1 | inactive | –
7 | COc1cc(S(=O)(=O)O)c(C)cc1N=Nc1c(O)ccc2cc(S(=O)(=O)O)ccc12 | inactive | –
8 | CCCCCCCCCCCCCCCCCO | – | -18.1% [at 12.7 µM]
9 | O=Cc1c(Cl)cccc1Cl | inactive | –
10 | CC(=O)c1c(C)cc(C(C)(C)C)cc1C | inactive | –
11 | Cc1ccsc1C(=CCCN1CCC[C@@H](C(=O)O)C1)c1sccc1C | inactive | –
12 | CCC1CO1 (stereo not drawn) | inactive | –
13 | CCCCC(CC)(CO)CO | inactive | –
14 | Cc1occc1C(=O)Nc1ccc(C(=O)N2CCC(F)(F)/C(=C\C(=O)N3CCC(N4CCCCC4)CC3)c3ccccc32)cc1 | inactive | –
15 | COc1ccc2sc(C(=O)Nc3nnn[nH]3)c(OC(C)C)c2c1 | inactive | –
16 | CCN(CC)CCOc1ccc(C(O)(Cc2ccc(Cl)cc2)c2ccc(C)cc2)cc1 (stereo not drawn) | inactive | –
17 | COc1ccc(-c2coc3cc(O)ccc3c2=O)cc1 | inactive | –

Row | Compound | Potency | activity, negative = inhibition
18 | CN(C)CCn1nnnc1SCC1=C(C(=O)O)N2C(=O)[C@@H](NC(=O)Cc3csc(N)n3)[C@H]2SC1 | inactive | –
19 | CCCCCCCCCC[N+](C)(C)[O-] | inactive | –
20 | CCc1cccc(C)c1N(C(=O)CS(=O)(=O)O)C(C)COC (stereo not drawn) | inactive | –
21 | O=C(CCC1CCN(Cc2ccccc2)CC1)c1ccc2c(c1)NCCCC2 | 2.59 µM (active) | –
22 | CCCCCCCCN | inactive | –
23 | OCCN(CCO)c1cccc(Cl)c1 | inactive | –
24 | C/C=C(\C)C(=O)OCC/C=C\CC | inactive | –
25 | Cc1ccc(Cl)cc1Cl | inactive | –
26 | CC(=O)OCC[N+](C)(C)C | inactive | –
27 | O=C1CCCCCCCCCCC(=O)OCCO1 | inactive | –
28 | CCCCCCCCCCc1ccccc1 | inactive | –
29 | C=C(C)C(=O)OCCN(C)C | inactive | –
30 | C[C@H](O)C(=O)Nc1c(I)c(C(=O)NC(CO)CO)c(I)c(C(=O)NC(CO)CO)c1I | inactive | –
31 | CCC(=O)Nc1ccc(O)cc1 | inactive | –
32 | CC(C(=O)O)c1ccc(/C=C2\CCCCC2=O)cc1 (stereo not drawn) | inactive | –
33 | COc1cccc(-c2ccc(/C=C\CN3CCCCCC3)cc2Cl)c1 | inactive | –
